According to the supplement of paper PMC10849652:
Targets with a hit are over-represented here; the source holds about 8,800 in all. About 0.5% of all pairs of compound and target were hits. A number with no mark means an inactive call.

Columns and labels:
Experiment in all cases: log2 fold change, soluble protein after heating vs DMSO (PISA); higher = thermal stabilisation; K562 lysate, 10 uM; active = over 0.2 and 3.5 SD of the protein, either way, in both replicates (recomputed)
ibrutinib = compound: C=CC(=O)N1CCC[C@@H](n2nc(-c3ccc(Oc4ccccc4)cc3)c3c(N)ncnc32)C1 [ibrutinib]
Summary of the method: (§1)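 Pellets of K562 cells were dounce-homogenised in PBS pH 7.4 with 1 mM MgCl2, and the crude extract was held at 1 mg/mL protein for a 30 min treatment with 10 μM compound. Aliquots were heated for 3 min over 48°C-58°C and pooled before NP-40 was added to 0.5% at 4°C. The supernatant from 21,000xg for 90 min was quantified by TMTpro 16plex LC-MS/MS with channel sums equalised. Values are reported from duplicates as log-two fold change in thermal stability relative to solvent controls.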

[1] = compound: CC(=O)c1cnc2ccc(-c3cc(Cl)c(O)c(Cl)c3)nc2c1N[C@H]1CC[C@H](CN(C)C)CC1
Summary of the method: as §1

ralimetinib = compound: CC(C)(C)Cn1c(N)nc2ccc(-c3[nH]c(C(C)(C)C)nc3-c3ccc(F)cc3)nc21 [ralimetinib]
Summary of the method: as §1

[2] = compound: CC(C)(O)CC(=O)NCCn1ccc2ncnc(Nc3ccc(Oc4cccc(C(F)(F)F)c4)c(Cl)c3)c21
Summary of the method: as §1

[3] = compound: CC(C)C1=C2N=C(C=C(N2N=C1)NCC3=CC=CC=C3)NCCCCCCN
Summary of the method: as §1

[4] = compound: CC1=C(C(CC(=O)N1)C2=CC=C(C=C2)C(F)(F)F)C(=O)NC3=C(C=C4C(=C3)C=NN4)F
Summary of the method: as §1

[5] = compound: CC1=C(C2=C(C=C1)C(=O)C3=CC=CC=C3N2CCCN)C
Summary of the method: as §1

[6] = compound: CC1=C(C=C(C=C1)NC(=O)C2=CC(=CC=C2)C(C)(C)C#N)NC3=CC4=C(C=C3)N=CN(C4=O)C
Summary of the method: as §1

[7] = compound: CC1=C(C=C(C=C1)NC(=O)C2=CC(=CC=C2)N(C)C)NC(=O)C3=CC=C(C=C3)O
Summary of the method: as §1

[8] = compound: CC1=CC=C(C=C1)SC2=C3C=C(SC3=CN=C2)C(=O)N
Summary of the method: as §1

vemurafenib = compound: CCCS(=O)(=O)Nc1ccc(F)c(C(=O)c2c[nH]c3ncc(-c4ccc(Cl)cc4)cc23)c1F [vemurafenib]
Summary of the method: as §1

[9] = compound: CCCS(=O)(=O)Nc1ccc(F)c(C(=O)c2c[nH]c3ncc(Cl)cc23)c1F
Summary of the method: as §1

barasertib = compound: CCN(CCCOc1ccc2c(Nc3cc(CC(=O)Nc4cccc(F)c4)[nH]n3)ncnc2c1)CCOP(=O)(O)O [barasertib]
Summary of the method: as §1

[10] = compound: CC[C@@H]1C(=O)N(C)c2cnc(Nc3ccc(C(=O)NC4CCN(C)CC4)cc3OC)nc2N1C1CCCC1
Summary of the method: as §1

volasertib = compound: CC[C@@H]1C(=O)N(C)c2cnc(Nc3ccc(C(=O)N[C@H]4CC[C@H](N5CCN(CC6CC6)CC5)CC4)cc3OC)nc2N1C(C)C [volasertib]
Summary of the method: as §1

[11] = compound: CCn1c(C(=O)N(C2CC2)C2CC2)cc2c3c(ncn3C)c(Nc3cc(C)n(C)n3)nc21
Summary of the method: as §1

[12] = compound: CCn1cc(-c2ccnc3[nH]c(-c4cccc(CN(C)C)c4)cc23)c(-c2ccc(NC(=O)N(C)C)cc2)n1
Summary of the method: as §1

[13] = compound: CN1CCC(CNc2ccc3ncc(-c4cccc(OC(F)(F)F)c4)n3n2)CC1
Summary of the method: as §1

saracatinib = compound: CN1CCN(CCOc2cc(OC3CCOCC3)c3c(Nc4c(Cl)ccc5c4OCO5)ncnc3c2)CC1 [saracatinib]
Summary of the method: as §1

sotrastaurin = compound: CN1CCN(c2nc(C3=C(c4c[nH]c5ccccc45)C(=O)NC3=O)c3ccccc3n2)CC1 [sotrastaurin]
Summary of the method: as §1

Chain of UniProt Q92947 (Q92947 whole entry, looked up): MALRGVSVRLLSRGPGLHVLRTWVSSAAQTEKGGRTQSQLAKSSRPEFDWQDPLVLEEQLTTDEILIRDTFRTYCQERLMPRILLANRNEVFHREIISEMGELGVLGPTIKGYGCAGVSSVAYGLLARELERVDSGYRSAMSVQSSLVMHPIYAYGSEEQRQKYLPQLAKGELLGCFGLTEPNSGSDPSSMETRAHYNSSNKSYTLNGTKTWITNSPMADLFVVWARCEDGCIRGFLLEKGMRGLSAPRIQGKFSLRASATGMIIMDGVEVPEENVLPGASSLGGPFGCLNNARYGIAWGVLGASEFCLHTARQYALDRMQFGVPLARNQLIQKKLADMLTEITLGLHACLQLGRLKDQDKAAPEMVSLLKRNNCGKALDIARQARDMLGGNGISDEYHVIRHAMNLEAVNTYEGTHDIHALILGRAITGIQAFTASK
Chain of UniProt Q13011 (Q13011 whole entry, looked up): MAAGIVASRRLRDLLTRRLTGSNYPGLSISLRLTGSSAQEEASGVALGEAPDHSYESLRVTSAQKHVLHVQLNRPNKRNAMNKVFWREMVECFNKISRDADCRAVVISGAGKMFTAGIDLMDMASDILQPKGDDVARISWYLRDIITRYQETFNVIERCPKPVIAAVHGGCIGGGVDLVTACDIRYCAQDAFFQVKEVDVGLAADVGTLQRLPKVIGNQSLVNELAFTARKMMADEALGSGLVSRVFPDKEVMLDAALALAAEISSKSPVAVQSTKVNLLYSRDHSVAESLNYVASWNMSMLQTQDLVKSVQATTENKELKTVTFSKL
Chain of UniProt O75521 (O75521 whole entry, looked up): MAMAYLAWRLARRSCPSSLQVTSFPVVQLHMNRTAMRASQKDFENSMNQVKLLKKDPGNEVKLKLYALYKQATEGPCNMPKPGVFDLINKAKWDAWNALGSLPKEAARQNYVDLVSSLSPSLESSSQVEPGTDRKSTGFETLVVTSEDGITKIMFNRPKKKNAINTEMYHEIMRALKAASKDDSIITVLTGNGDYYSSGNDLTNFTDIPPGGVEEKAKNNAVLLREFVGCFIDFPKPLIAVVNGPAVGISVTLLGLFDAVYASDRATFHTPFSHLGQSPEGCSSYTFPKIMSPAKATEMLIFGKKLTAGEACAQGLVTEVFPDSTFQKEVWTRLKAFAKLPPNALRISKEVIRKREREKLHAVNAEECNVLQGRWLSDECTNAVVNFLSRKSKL
Chain of UniProt P22102 (P22102 whole entry, looked up): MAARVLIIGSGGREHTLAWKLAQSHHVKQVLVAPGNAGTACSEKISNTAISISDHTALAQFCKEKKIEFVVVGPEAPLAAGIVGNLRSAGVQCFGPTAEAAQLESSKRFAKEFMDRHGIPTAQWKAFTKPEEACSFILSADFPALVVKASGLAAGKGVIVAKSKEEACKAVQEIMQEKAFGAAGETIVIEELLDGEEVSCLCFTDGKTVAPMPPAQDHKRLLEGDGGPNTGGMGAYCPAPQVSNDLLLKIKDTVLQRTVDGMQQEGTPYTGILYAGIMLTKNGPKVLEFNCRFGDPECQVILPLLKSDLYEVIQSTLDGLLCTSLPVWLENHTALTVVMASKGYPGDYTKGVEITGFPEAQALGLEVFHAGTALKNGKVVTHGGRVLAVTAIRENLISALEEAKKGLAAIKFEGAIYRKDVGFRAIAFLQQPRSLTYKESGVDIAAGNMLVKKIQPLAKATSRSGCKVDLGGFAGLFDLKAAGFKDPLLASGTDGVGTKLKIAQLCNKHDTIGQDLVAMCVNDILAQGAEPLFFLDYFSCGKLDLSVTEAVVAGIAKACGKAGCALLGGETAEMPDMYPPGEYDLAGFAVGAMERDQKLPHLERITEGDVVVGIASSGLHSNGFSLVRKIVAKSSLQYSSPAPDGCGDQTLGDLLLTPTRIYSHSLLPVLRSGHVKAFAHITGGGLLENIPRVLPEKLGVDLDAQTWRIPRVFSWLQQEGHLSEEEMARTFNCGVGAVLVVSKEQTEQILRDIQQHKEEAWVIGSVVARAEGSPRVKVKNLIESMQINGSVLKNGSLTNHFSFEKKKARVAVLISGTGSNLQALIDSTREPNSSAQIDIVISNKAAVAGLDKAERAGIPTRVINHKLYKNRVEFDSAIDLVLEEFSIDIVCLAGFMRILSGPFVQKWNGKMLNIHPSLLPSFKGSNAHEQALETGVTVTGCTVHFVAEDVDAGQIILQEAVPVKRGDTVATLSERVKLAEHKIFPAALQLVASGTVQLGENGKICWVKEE
Chain of UniProt Q9NX74 (Q9NX74 whole entry, looked up): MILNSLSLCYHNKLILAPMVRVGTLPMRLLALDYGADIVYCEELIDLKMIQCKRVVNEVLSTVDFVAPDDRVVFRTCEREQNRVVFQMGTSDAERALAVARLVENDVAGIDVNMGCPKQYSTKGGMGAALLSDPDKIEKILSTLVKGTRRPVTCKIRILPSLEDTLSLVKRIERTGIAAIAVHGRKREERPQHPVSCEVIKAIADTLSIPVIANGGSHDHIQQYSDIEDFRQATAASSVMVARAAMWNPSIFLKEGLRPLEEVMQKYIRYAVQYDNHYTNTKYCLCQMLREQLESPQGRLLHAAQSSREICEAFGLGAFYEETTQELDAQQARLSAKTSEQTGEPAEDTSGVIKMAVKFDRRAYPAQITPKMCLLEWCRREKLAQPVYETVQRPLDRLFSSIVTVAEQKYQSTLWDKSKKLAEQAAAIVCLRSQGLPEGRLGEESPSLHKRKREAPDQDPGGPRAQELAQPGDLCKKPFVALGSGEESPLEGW
Chain of UniProt Q06210 (Q06210 whole entry, looked up): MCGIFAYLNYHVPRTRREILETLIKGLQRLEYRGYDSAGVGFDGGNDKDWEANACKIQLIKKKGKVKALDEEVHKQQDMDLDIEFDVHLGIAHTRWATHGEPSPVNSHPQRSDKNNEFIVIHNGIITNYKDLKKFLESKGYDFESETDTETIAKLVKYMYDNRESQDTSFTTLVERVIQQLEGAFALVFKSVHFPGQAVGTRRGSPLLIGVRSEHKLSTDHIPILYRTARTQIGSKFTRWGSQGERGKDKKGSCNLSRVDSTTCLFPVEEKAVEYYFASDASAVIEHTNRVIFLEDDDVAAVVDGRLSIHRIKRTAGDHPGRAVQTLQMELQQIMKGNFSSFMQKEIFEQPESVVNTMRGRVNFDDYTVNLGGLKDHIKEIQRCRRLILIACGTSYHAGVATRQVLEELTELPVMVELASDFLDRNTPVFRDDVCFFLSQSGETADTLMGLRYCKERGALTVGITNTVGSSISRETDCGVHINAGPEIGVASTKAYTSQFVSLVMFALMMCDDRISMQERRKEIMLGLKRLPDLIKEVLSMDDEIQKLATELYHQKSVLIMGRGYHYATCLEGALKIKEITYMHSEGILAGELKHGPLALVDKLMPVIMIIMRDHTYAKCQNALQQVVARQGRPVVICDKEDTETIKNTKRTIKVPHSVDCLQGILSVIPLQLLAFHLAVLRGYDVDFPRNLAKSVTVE
Chain of UniProt Q9NRY5 (Q9NRY5 whole entry, looked up): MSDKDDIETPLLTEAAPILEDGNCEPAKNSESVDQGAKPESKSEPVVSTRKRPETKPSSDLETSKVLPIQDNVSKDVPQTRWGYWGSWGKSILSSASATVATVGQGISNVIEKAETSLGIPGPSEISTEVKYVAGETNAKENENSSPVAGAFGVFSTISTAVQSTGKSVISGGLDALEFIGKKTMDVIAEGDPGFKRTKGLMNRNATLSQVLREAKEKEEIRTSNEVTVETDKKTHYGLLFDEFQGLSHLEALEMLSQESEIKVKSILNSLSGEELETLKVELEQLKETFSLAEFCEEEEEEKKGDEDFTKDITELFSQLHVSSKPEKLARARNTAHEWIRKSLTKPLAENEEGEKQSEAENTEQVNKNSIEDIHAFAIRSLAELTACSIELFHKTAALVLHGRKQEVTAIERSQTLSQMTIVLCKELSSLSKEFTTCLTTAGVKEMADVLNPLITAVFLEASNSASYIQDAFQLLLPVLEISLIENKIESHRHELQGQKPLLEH
Chain of UniProt Q8N9F7 (Q8N9F7 whole entry, looked up): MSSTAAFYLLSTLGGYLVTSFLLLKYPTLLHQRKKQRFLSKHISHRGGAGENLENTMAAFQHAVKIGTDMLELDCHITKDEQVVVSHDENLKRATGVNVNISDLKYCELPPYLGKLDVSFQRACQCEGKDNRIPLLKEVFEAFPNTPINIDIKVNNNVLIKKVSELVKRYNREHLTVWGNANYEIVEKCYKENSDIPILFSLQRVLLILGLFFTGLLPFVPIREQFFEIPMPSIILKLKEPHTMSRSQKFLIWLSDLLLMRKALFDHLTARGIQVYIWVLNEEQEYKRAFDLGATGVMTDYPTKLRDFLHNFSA
Chain of UniProt Q9UBQ6 (Q9UBQ6 whole entry, looked up): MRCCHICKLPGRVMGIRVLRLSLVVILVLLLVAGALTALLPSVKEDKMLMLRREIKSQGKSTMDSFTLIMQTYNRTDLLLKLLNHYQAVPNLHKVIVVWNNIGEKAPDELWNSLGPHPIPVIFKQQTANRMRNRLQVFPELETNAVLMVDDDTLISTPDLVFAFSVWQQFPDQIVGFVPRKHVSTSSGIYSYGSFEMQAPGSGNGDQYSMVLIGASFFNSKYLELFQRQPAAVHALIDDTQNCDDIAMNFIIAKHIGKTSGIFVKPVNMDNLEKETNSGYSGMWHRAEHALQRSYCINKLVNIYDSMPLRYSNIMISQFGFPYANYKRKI
Chain of UniProt Q8NEZ5 (Q8NEZ5 whole entry, looked up): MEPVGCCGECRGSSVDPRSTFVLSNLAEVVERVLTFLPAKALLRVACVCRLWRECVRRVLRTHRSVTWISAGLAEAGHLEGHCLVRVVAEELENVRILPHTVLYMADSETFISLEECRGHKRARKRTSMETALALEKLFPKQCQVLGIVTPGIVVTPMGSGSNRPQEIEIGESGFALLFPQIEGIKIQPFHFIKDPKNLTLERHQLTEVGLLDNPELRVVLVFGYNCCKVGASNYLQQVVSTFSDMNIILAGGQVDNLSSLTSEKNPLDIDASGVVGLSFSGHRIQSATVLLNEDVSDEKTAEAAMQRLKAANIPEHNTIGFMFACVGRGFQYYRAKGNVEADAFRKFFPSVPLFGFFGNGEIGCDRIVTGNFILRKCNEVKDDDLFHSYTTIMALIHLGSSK

Target | log2 fold change (ibrutinib) | log2 fold change [1] | log2 fold change (ralimetinib) | log2 fold change [2] | log2 fold change [3] | log2 fold change [4] | log2 fold change [5] | log2 fold change [6] | log2 fold change [7] | log2 fold change [8] | log2 fold change (vemurafenib) | log2 fold change [9] | log2 fold change (barasertib) | log2 fold change [10] | log2 fold change (volasertib) | log2 fold change [11] | log2 fold change [12] | log2 fold change [13] | log2 fold change (saracatinib) | log2 fold change (sotrastaurin)
ECI2 (UniProt O75521) | 0.01 | -0.027 | -0.033 | -0.049 | -0.015 | -0.013 | -0.008 | 0.013 | 0.007 | 0 | 0.071 | 0.013 | 0.007 | 0.059 | -0.013 | 0.004 | -0.021 | -0.017 | -0.003 | -0.045
GDPD1 (UniProt Q8N9F7) | 0.039 | -0.058 | 0.06 | -0.137 | 0.047 | -0.032 | -0.001 | 0.055 | 0.024 | -0.063 | 0.116 | 0.055 | -0.005 | 0.041 | -0.008 | 0.004 | 0.074 | -0.032 | -0.023 | 0.005
FBXO22 (UniProt Q8NEZ5) | -0.03 | 0.017 | 0.003 | -0.06 | -0.078 | -0.026 | -0.006 | 0.016 | 0 | -0.014 | 0.017 | 0.001 | 0.025 | 0.011 | -0.027 | 0.012 | -0.002 | -0.008 | -0.015 | 0.01
FYB1 isoform 3 (UniProt O15117) | -0.008 | -0.01 | -0.022 | -0.008 | 0.005 | -0.017 | -0.042 | 0.059 | 0.008 | -0.013 | -0.056 | -0.011 | -0.003 | 0.043 | -0.026 | -0.018 | 0.072 | -0.101 | 0.007 | 0.008
EP300 (UniProt Q09472) | 0.084 | 0.117 | -0.026 | -0.011 | -0.07 | 0.423 | -0.011 | -0.035 | -0.025 | -0.008 | -0.018 | -0.01 | 0.007 | -0.006 | -0.042 | -0.009 | -0.151 | 0.058 | 0.027 | -0.022
DUS2 (UniProt Q9NX74) | 0.071 | -0.036 | 0.026 | 0.097 | -0.003 | -0.056 | -0.029 | -0.004 | 0.091 | 0.01 | 0.022 | 0.032 | -0.026 | -0.033 | -0.071 | -0.016 | -0.095 | 0.023 | -0.095 | -0.017
GFPT1 (UniProt Q06210) | 0.014 | -0.014 | 0.002 | -0.024 | 0.022 | -0.015 | 0.012 | 0.009 | 0.014 | 0.01 | 0.014 | 0.02 | 0.009 | -0.026 | -0.036 | 0.007 | 0.009 | -0.042 | 0.009 | -0.014
GCDH (UniProt Q92947) | -0.046 | 0.028 | -0.04 | 0.014 | -0.051 | 0.069 | -0.019 | 0.086 | -0.017 | -0.03 | 0.031 | 0.025 | -0.054 | 0.002 | 0.022 | -0.003 | -0.07 | -0.077 | -0.041 | -0.041
EPN2 (UniProt O95208) | -0.01 | -0.016 | 0.075 | -0.004 | -0.058 | 0.009 | -0.024 | 0.001 | 0.017 | -0.009 | 0.019 | 0.027 | 0.043 | 0.044 | 0.016 | -0.002 | -0.417 (active) | 0.08 | 0.004 | 0.002
FAM114A2 (UniProt Q9NRY5) | -0.016 | -0.061 | -0.036 | -0.11 | 0.057 | 0.171 | 0.06 | -0.069 | 0.005 | 0.012 | 0.054 | 0.049 | 0.086 | 0.131 | -0.013 | 0.014 | 0.049 | -0.039 | 0.03 | 0.033
EXTL2 (UniProt Q9UBQ6) | 0.217 | -0.056 | -0.015 | 0 | -0.077 | 0.021 | -0.146 | 0.014 | -0.04 | -0.071 | -0.052 | 0.066 | 0.057 | -0.13 | 0.019 | 0.03 | -0.198 | 0.078 | -0.017 | -0.026
DYRK1A (UniProt Q13627) | -0.019 | 0.264 (active) | -0.003 | 0.011 | 0.01 | 0.007 | 0.005 | -0.007 | -0.024 | 0.034 | -0.06 | -0.009 | 0.025 | -0.047 | -0.016 | 0.038 | -0.004 | 0.044 | -0.017 | -0.013
ECH1 (UniProt Q13011) | -0.035 | -0.02 | 0.064 | -0.036 | -0.033 | 0.04 | -0.02 | -0.017 | -0.018 | 0.013 | -0.003 | -0.025 | -0.008 | -0.019 | 0.041 | -0.007 | -0.07 | 0.348 (active) | -0.047 | 0.608 (active)
FADS1, A0A0A0MR51 | 0.011 | 0.178 | 0.094 | 0.094 | -0.003 | -0.032 | 0.002 | 0.113 | -0.08 | -0.115 | -0.041 | 0.145 | -0.018 | 0.02 | -0.187 | -0.062 | -0.021 | -0.078 | -0.026 | -0.037
DVL2 (UniProt O14641) | -0.032 | 0.085 | 0.022 | 0.032 | -0.019 | 0.028 | -0.056 | -0.072 | 0.045 | 0.11 | 0.067 | -0.172 | 0.119 | -0.033 | 0 | 0.007 | 0.011 | -0.003 | 0.018 | -0.055
GART (UniProt P22102) | 0.007 | 0.009 | 0.01 | 0.036 | 0.013 | -0.014 | 0.009 | -0.027 | -0.006 | 0.021 | 0.007 | 0.001 | 0.028 | -0.066 | -0.054 | 0.038 | 0.124 | -0.013 | 0.011 | -0.023
